Measurements from PubChem BioAssay.
Inconclusive results are not listed. For part of these data: Potency and affinity values are given separately. Calls of active or inactive are those of the source. Rule as the data show it: active = fluorescence slope change above about 50%; inconclusive = mostly about 31% to 49%; inactive = weaker than that.

Columns and labels:
[1] = molecular target: ATP-dependent translocase ABCB1 (Homo sapiens) (UniProt P08183); assay: MDR1 (ABCB1) efflux transporter inhibition, cell-based (AID 377); conditions: MDR1-expressing cells, fluorescent substrate accumulation slope; stronger effect = higher value; concentration not given here
[2] = polyglutamine-triggered caspase-3 activation inhibitors, cell-based (AID 1583); conditions: polyglutamine-induced caspase-3 activation, cell assay; stronger effect = higher value;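 tested at 10 µM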
[3] = suppressors of polyQ aggregation in yeast, 75Q-TubU reporter (AID 1593); conditions: Yeast 75Q polyglutamine aggregation reporter
[4] = rescue of polyQ-huntingtin neuronal dysfunction in worms, whole organism, C. elegans mechanosensory neurons, N-terminal huntingtin (AID 1599); conditions: touch response, stronger effect = higher value
[5] = inhibitors of mitochondrial cytochrome c release, biochemical, purified mitochondria (AID 1603); conditions: stronger effect = lower value;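 also: mouse liver mitochondria challenged with calcium chloride; signal normalized to the plate average as 100%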
[6] = inhibitors of polyQ protein aggregation (AID 1604); conditions: polyglutamine-induced protein aggregation inhibition assay; stronger effect = higher value; tested at 2.5 µM

Chain of ATP-dependent translocase ABCB1 (Homo sapiens) (P08183 whole entry, looked up): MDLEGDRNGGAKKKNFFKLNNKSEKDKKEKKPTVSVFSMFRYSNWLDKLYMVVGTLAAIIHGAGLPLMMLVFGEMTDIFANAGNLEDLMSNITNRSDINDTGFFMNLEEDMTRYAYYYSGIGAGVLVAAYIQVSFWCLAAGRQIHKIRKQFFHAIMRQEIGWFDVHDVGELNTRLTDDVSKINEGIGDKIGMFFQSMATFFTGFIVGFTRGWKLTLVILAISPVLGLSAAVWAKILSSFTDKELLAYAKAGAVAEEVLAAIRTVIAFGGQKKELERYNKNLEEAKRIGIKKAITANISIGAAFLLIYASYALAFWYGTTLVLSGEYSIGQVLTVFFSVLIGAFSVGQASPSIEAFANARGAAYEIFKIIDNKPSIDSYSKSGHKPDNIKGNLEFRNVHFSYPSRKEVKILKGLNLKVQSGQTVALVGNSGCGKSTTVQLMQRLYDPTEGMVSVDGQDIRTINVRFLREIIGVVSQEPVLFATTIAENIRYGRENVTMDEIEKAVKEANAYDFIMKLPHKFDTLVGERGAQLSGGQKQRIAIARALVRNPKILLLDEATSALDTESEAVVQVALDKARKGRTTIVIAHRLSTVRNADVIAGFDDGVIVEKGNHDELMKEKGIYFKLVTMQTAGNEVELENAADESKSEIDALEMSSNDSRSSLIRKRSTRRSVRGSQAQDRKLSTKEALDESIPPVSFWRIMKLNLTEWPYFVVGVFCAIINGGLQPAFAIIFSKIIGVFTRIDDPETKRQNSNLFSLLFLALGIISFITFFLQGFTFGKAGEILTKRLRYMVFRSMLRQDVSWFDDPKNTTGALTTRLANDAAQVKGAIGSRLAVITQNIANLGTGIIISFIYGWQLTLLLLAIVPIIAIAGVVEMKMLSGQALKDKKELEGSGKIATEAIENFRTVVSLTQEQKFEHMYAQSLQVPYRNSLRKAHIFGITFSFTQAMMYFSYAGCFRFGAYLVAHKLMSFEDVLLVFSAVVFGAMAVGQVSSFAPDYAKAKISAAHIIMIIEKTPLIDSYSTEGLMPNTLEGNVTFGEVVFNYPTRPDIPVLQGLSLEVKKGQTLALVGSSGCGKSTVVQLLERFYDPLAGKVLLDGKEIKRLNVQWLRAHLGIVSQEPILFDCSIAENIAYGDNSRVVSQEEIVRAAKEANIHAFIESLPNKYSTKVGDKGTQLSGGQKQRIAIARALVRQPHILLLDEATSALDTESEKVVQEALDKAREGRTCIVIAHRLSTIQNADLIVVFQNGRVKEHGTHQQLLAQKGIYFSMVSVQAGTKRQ

CCn1cc(C(=O)O)c(=O)c2cc(F)c(N3CCNCC3)nc21
fluorescence slope change [1]: 3.6% (inactive)
inhibition [2]: -8.5%
score [3]: 1.5
rescue above control [4]: 0.62
cytochrome c release ratio [5]: 0.92
inhibition of aggregation [6]: -1.85%

O=C1CC2(CCCC2)CC(=O)N1CCCCN1CCN(c2ncccn2)CC1
fluorescence slope change [1]: 65.3% (active)
inhibition [2]: -0.71%
score [3]: 1.18
rescue above control [4]: 1.91
cytochrome c release ratio [5]: 1.06
inhibition of aggregation [6]: 48.3%

CN1CCC[C@@H]1CCO[C@](C)(c1ccccc1)c1ccc(Cl)cc1
fluorescence slope change [1]: 188% (active)
inhibition [2]: 2.42%
score [3]: 1.25
rescue above control [4]: 0
cytochrome c release ratio [5]: 1.13
inhibition of aggregation [6]: 76.2%

OC(CCN1CCCCC1)(c1ccccc1)c1ccccc1
fluorescence slope change [1]: 18.2% (inactive)
inhibition [2]: 19.5%
score [3]: 1.21
rescue above control [4]: 10.4
cytochrome c release ratio [5]: 1.45
inhibition of aggregation [6]: 65%

Cc1cc(O)cc(C)c1Cl
inhibition [2]: 0.93%
score [3]: 0.53
cytochrome c release ratio [5]: 5.53
inhibition of aggregation [6]: 81.6%

CCN(CCCCOC(=O)c1ccc(OC)c(OC)c1)C(C)Cc1ccc(OC)cc1 (stereo not given)
fluorescence slope change [1]: -44.1% (inactive)
inhibition [2]: 24.4%
score [3]: 1.51
rescue above control [4]: 1.7
cytochrome c release ratio [5]: 0.92
inhibition of aggregation [6]: 65.1%

Nc1ccc(S(=O)(=O)NC(=O)c2ccccc2)cc1
fluorescence slope change [1]: 30% (inactive)
inhibition [2]: 20.3%
score [3]: 1.2
rescue above control [4]: -4.53
cytochrome c release ratio [5]: 0.95
inhibition of aggregation [6]: 47.9%

CC(C)NNC(=O)c1ccncc1
fluorescence slope change [1]: 97.9% (active)
inhibition [2]: 12.9%
score [3]: 1.22
cytochrome c release ratio [5]: 1.02
inhibition of aggregation [6]: 71.4%

CCCCC(CC)CN=C(N)NC(N)=NCCCCCCN=C(N)NC(N)=NCC(CC)CCCC (stereo not given)
fluorescence slope change [1]: 152% (active)
score [3]: -1.46
rescue above control [4]: 0
cytochrome c release ratio [5]: 26.4
inhibition of aggregation [6]: 88%

CC1CCC(NC(=O)N(CCCl)N=O)CC1 (stereo not given)
fluorescence slope change [1]: 10.9% (inactive)
inhibition [2]: 13.6%
score [3]: 0.02
rescue above control [4]: -12.6
cytochrome c release ratio [5]: 1.01
inhibition of aggregation [6]: 26.4%

C[C@]12C=CC(=O)C=C1CC[C@H]1[C@@H]3C[C@@H](O)[C@](O)(C(=O)CO)[C@@]3(C)C[C@H](O)[C@@]12F
fluorescence slope change [1]: 27% (inactive)

CN1CCC(=C2c3ccccc3Sc3ccccc32)CC1
fluorescence slope change [1]: 107% (active)
inhibition [2]: -31.4%
score [3]: 1.33
cytochrome c release ratio [5]: 1.44
inhibition of aggregation [6]: 88.8%

CCn1cc(C(=O)O)c(=O)c2cc3c(cc21)OCO3
fluorescence slope change [1]: 56.5% (active)
inhibition [2]: -14.8%
score [3]: 1.16
cytochrome c release ratio [5]: 0.82
inhibition of aggregation [6]: 74.7%

CS(=O)(=O)Nc1ccc([N+](=O)[O-])cc1Oc1ccccc1
fluorescence slope change [1]: 50.2% (active)
inhibition [2]: 6.83%
score [3]: 0.85
rescue above control [4]: 3.29
cytochrome c release ratio [5]: 3.47
inhibition of aggregation [6]: 42.5%

Cc1cc2cc3c(C)cc(=O)oc3c(C)c2o1
fluorescence slope change [1]: 18.1% (inactive)
inhibition [2]: -5.8%
score [3]: 0.49
cytochrome c release ratio [5]: 1.2
inhibition of aggregation [6]: 74.1%

CN1CCOC(c2ccccc2)c2ccccc2C1 (stereo not given)
fluorescence slope change [1]: 5.9% (inactive)
inhibition [2]: 4.24%
score [3]: 1.08
rescue above control [4]: -6.88
cytochrome c release ratio [5]: 0.83
inhibition of aggregation [6]: 74.7%

COc1ccc2c(c1)c(CC(=O)OCC(=O)O)c(C)n2C(=O)c1ccc(Cl)cc1
fluorescence slope change [1]: 79% (active)
inhibition [2]: -2.12%
score [3]: 0.67
rescue above control [4]: 4.6
cytochrome c release ratio [5]: 1.11
inhibition of aggregation [6]: 77.8%
